MsrA act = activates bovine MsrA enzyme. activation, % at 10.6 µM. purified bovine MsrA, absorbance read-out. hit rate 0.3% among 360,000; in the data active = activation above about 7.5%;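 also: 0% = vehicle and 100% = reference activator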
NPR1 activator = GC-A (human) enzyme activation. P16066. HEK293 GC-A cells, cGMP TR-FRET, EC30 ANP; 0% at EC30 ANP, 100% saturating ANP. activation, % at 10 µM. hit rate 0.14% among 370,000. AID 1671463; in the data active = activation above about 40%
GC-B act = GC-B (human) receptor activation | AID 1920062 | activation, % at 10 µM | hit rate 0.11% among 370,000 | HEK293-GC-B cells, CNP EC30, cGMP TR-FRET; 0% at EC30 CNP, 100% saturating CNP;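 active = activation at 10 µM reaching about 35% in either raw or pattern-adjusted values, limit read from the data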
MsrA inhibitor = bovine MsrA inhibition; purified bovine MsrA, absorbance read-out; inhibition, % at 15.5 µM; hit rate 0.75% among 360,000; AID 651718; in the data active = inhibition above about 4.5%;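 also: 0% = vehicle wells with enzyme and 100% = reference inhibitor wells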
MsrA activ conf = confirmation of bovine methionine sulfoxide reductase A activators. shares compounds with MsrA act. purified bovine MsrA, absorbance read-out. activation, % at 10.6 µM. hit rate 12% among 1,000. AID 602270; in the data active = activation above about 4%;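 also: enzyme coupled to thioredoxin and thioredoxin reductase with NADPH; 0% = vehicle wells and 100% = reference activator wells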
Starred values were filed as active, the others as inactive; / = not tested or not shown; ! = not active in a repeat. The list is not random: actives were taken first. Their share in the collection is about 1.2%.

SMILES	MsrA act	NPR1 activator	GC-B act	MsrA inhibitor	MsrA activ conf
CCn1c2ccccc2c2cc(NC(=O)COC(=O)c3ccc(F)cc3F)ccc21	/	0	2	/	/
O=C(Nc1cccc(C(=O)O)c1)/C(=C\c1ccc2c(c1)OCO2)NC(=O)c1ccco1	-6	6	0	3	/
O=C(NNC(=S)Nc1ccccc1)c1ccncc1	0	-1	7	2	/
Cc1ccsc1/C=N/n1c(-c2ccco2)n[nH]c1=S	11*	1	1	2	-1
Cc1cc(NS(=O)(=O)c2ccc(NC(=O)CSc3nnc(-c4ccco4)n3-c3ccc(Cl)cc3)cc2)nc(C)n1	/	-2	1	/	/
Cc1onc(C(=O)N2C(C)CCCC2C)c1[N+](=O)[O-] (configuration not stated)	8.8*	4	-3	1	-1
O=[N+]([O-])c1ccc(-[n+]2ccc3ccccc3c2)c([N+](=O)[O-])c1	11*	-4	3	2	3
COc1ccc(S(=O)(=O)N2CCCC(C(=O)NCc3cccnc3)C2)cc1 (configuration not stated)	-5	-4	0	-1	/
COc1ccc(CNCCNC(=O)c2cccs2)c(OC)c1OC	18*	-2	-3	1	-2
Nc1nc2nccc(-c3ccccn3)n2n1	-8	-2	-2	3	/
O=C(Nc1ccccc1F)c1ccc([N+](=O)[O-])s1	-1	-1	-1	4	/
CCC[C@H]1[C@@H](OC(=O)NCc2cccc(Cl)c2)CC[C@@]23CCCN2C(=O)CCC[C@@H]13	/	-31	-29	/	/
CCCNS(=O)(=O)c1ccc(OCC(=O)NCc2ccco2)cc1	16*	6	10	0	1
CCCCCC(=O)NNC(=S)NC(=O)c1cccc([N+](=O)[O-])c1	8.9*	-1	4	1	1
CSc1nc2[nH]c3c(c2c2nncn12)CC(C)(C)OC3	-12	0	-4	1	/
CCOc1ccccc1NC(=S)N1CCN(c2cccc(OC)c2)CC1	8.5*	1	4	0	-1
COC(=O)CNC(=O)COC(=O)/C=C/c1ccc2ccccc2n1	8.7*	-3	0	2	-3
O=C(COC(=O)CCCNC(=O)c1ccc(Cl)cc1)NC1CC1	7.9*	0	-2	0	-2
NS(=O)(=O)c1ccc(NC(=O)CSc2nnc(-c3cccs3)o2)cc1	/	-18	-12	/	/
COCCn1c(SCC(=O)Nc2ccccc2F)nc2c([nH]c3ccccc32)c1=O	-2	55*	2	0	/
Cc1cc2c(=Cc3ccc(N(C)C)cc3)c3ccccc3n2[n+]1C	4	-17	-23	1	/
CC(=O)Nc1ccc(SC[C@H](Cc2ccccc2)N2CC[C@@H](O)CCC2=O)cc1	9.3*	-3	-3	0	-1
COc1cc(/C=N\N=C2/SC(CC(=O)O)C(=O)N2c2ccc(O)cc2)ccc1O (configuration not stated)	-7	0	0	4	/
O=C(CCCN=C1NS(=O)(=O)c2ccccc21)OCc1ccc(F)cc1	-5	-5	-2	1	/
Cc1ccc(-n2c(SCc3cccc(F)c3)nc3ccccc3c2=O)cc1	/	-2	3	/	/
SMILES	MsrA act	NPR1 activator	GC-B act	MsrA inhibitor	MsrA activ conf
N#Cc1cccc(-c2nnc(SCc3ccccc3C#N)o2)c1	14*	35	38*	0	2
OC[C@@H]1CN(Cc2ccc3c(c2)OCO3)C[C@H](n2cnc3c(N4CCOCC4)ncnc32)O1	7.8*	-5	-7	1	0
COc1cccc(OC)c1OCCOc1ccc(C(=O)c2ccccc2)cc1	18*	2	8	0	1
CCC[C@H]1[C@@H](OC(=O)NC(CC)CC)CC[C@@]23CCCN2C(=O)CCC[C@@H]13	/	-4	-4	/	/
C[C@@H]1CN([C@H](C)CO)C(=O)CCCn2nncc2CO[C@@H]1CN(C)S(=O)(=O)c1ccc2c(c1)OCCCO2	12*	-3	4	-2	1
CC(=O)N1CCc2cc(N=NC3=C(O)CCCC3=O)ccc21	8.7*	-13	-18	2	-1
CCN(C(=O)[C@@H](C)[C@@H](O)c1ccc(Cl)cc1)c1ccccc1	/	-3	-9	/	/
O=C1ON=C(c2ccccc2)/C1=C/c1ccccc1	-2	1	6	-1	/
O=C(Nc1ccc(Cl)cc1)Nc1ccccn1	8.4*	1	-6	1	-2
Cc1c2cnn(CC(=O)NCc3ccccn3)c(=O)c2c(C)n1Cc1ccccc1	11*	0	2	1	-1
O=C(Nc1ccc2c(c1)OCO2)NC1CCN(S(=O)(=O)c2ccc(F)cc2)CC1	/	-1	0	/	/
O=C(Nc1n[nH]c(=S)s1)c1ccco1	8.7*	2	11	2	2
CCN1C(=O)N(C)[C@@H](c2ccccc2)C(C(=O)OC)=C1C	9.3*	1	1	0	-4
COc1cc(NC(=O)C2CCCN(S(=O)(=O)c3ccc(C)c(C)c3)C2)cc(OC)c1 (configuration not stated)	/	-7	-10	/	/
CCC(C)(C)n1nnnc1CN(Cc1cccs1)Cc1cc2cc(OC)ccc2[nH]c1=O	7.7*	-12	-12	1	-3
COc1cc(NC(=O)c2cccs2)c(C(=O)OCC(=O)NC(=O)NCc2ccccc2)cc1OC	7.9*	2	-3	2	-3
CC1(C)CC(=O)C2=C(C1)N(Cc1ccco1)C(=O)C2(NC(=O)c1cccnc1)C(F)(F)F (configuration not stated)	8.2*	2	7	0	-2
COc1ccc(NC(=O)c2cc(-c3cc(Cl)ccc3C)n[nH]2)c(OC)c1	-1	4	0	1	/
O=c1c2ccccc2sn1-c1ccc(F)cc1	12*	8	9	1	8.3*
COCCN(C)C(=O)CC1C(=O)NCCN1CC(c1ccccc1)c1ccccc1 (configuration not stated)	11*	-6	-2	0	-3
COc1ccc(S(=O)(=O)N2CCOCC2)cc1NC(=O)COC(=O)c1ccc([N+](=O)[O-])s1	20*	/	/	/	11*
Cc1cc(O)c(C(C)C)cc1N=Cc1ccc([N+](=O)[O-])cc1	-1	-1	-4	1	/
COc1ccc(/C=N/NC(=O)c2cccnc2)cc1CN1CCc2cc(OC)c(OC)cc2C1C (configuration not stated)	16*	-3	0	3	-2
Cc1nn(-c2ccccc2)c2sc(C(=O)NCCc3ccc(Cl)cc3)cc12	/	-2	-2	/	/
O=C(COC(=O)c1ccc([N+](=O)[O-])s1)Nc1ccccc1	23*	2	-1	0	11*
Cc1cc(NS(=O)(=O)c2ccc(NC(=O)CCCC(=O)O)cc2)nc(C)n1	8.2*	-2	-1	0	0
